Where a name gives a salt, the structure may show the parent alone.
Tested on: Saccharomyces cerevisiae BY4741 SeMeCo community
Assay: z-score of subpopulation abundance vs DMSO median, subpopulation auxotrophic for HUM; higher = larger share of this subpopulation than in DMSO controls
Settings: 10 µM; 24 h; SM minimal medium; subpopulation (auxotrophy): HUM
Experimental: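 Fluorescent four-plasmid SeMeCo (self-establishing metabolically cooperating S. cerevisiae BY4741 community; plasmids pH-mRuby2, pL-mWasabi, pU-eCFP, pM-TagRFP657) was grown 24 h in minimal SM medium with each Selleck FDA-approved drug at 10 µM in 384-well plates. Cells were fixed and imaged by high-content confocal microscopy. For each auxotrophic subpopulation (and the prototroph), a z-score gives the deviation from the DMSO vehicle-control population median.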

SMILES	z-score of subpopulation abundance
Cc1cc(C)nc(O)n1.O=C(Nc1ccc([N+](=O)[O-])cc1)Nc1ccc([N+](=O)[O-])cc1 [Nicarbazin]	-0.86
Cc1c[nH]c(=O)[nH]c1=O [Thymine]	0.09
CN1CCN(c2c(F)cc3c(=O)c(C(=O)O)cn4c3c2OCN4C)CC1 [Marbofloxacin]	0.33
COc1cnc(NS(=O)(=O)c2ccc(N)cc2)nc1 [Sulfameter]	0.14
NC(=O)N/N=C/c1ccc([N+](=O)[O-])o1 [Nitrofural]	-0.73
CC[C@@H]1C(=O)OC[C@@H]1Cc1cncn1C [Pilocarpine HCl]	-1.4
CCCN1CCCC[C@H]1C(=O)Nc1c(C)cccc1C [Ropivacaine]	-0.48
CC(=O)[C@@]1(O)CC[C@H]2[C@@H]3C[C@H](C)C4=CC(=O)CC[C@]4(C)[C@H]3CC[C@@]21C [Medroxyprogesterone]	-0.08
Cc1ccc(O)c([C@H](CCN(C(C)C)C(C)C)c2ccccc2)c1 [Tolterodine tartrate]	1.13
Cc1ccc(Nc2c(F)cccc2Cl)c(CC(=O)O)c1 [Lumiracoxib]	-1.5
COc1cc2c(cc1OC)-c1cc3ccc(OC)c(OC)c3c[n+]1CC2 [Palmatine]	0.8
COc1ccc(Cl)cc1C(=O)NCCc1ccc(S(=O)(=O)NC(=O)NC2CCCCC2)cc1 [Glyburide (Glibenclamide)]	-0.09
CC[C@H](C)C[C@H](C)CCCCCCCCC(=O)N[C@H]1C[C@@H](O)[C@@H](NCCN)NC(=O)[C@@H]2[C@@H](O)CCN2C(=O)[C@H]([C@H](O)CCN)NC(=O)[C@H]([C@H](O)[C@@H](O)c2ccc(O)cc2)NC(=O)[C@@H]2C[C@@H](O)CN2C(=O)[C@H]([C@@H](C)O)NC1=O [Caspofungin Acetate]	10.8
O=C(O[C@@H]1C[C@@H]2C[C@H]3C[C@H](C1)N2CC3=O)c1c[nH]c2ccccc12 [Dolasetron Mesylate]	0.41
CO/N=C(/C(=O)N[C@@H]1C(=O)N2C(C(=O)OCOC(=O)C(C)(C)C)=C(C)CS[C@H]12)c1csc(N)n1 [Cefetamet pivoxil hydrochloride]	0.8
Clc1ccc(CSC(Cn2ccnc2)c2ccc(Cl)cc2Cl)cc1 (stereo not given) [Sulconazole Nitrate]	6.12
CN(C)CCN1C(=O)c2cccc3cc(N)cc(c23)C1=O [Amonafide]	-0.09
CC(C)(C)CC(C)(C)c1ccc(OCCOCC[N+](C)(C)Cc2ccccc2)cc1 [Benzethonium Chloride]	-0.76
CCN(CC)CC#CCOC(=O)C(O)(c1ccccc1)C1CCCCC1 (stereo not given) [Oxybutynin chloride]	-0.97
CCS(=O)(=O)CCn1c([N+](=O)[O-])cnc1C [Tinidazole]	-0.47

SMILES	z-score of subpopulation abundance
Cc1c(-c2ccc(O)cc2)n(Cc2ccc(OCCN3CCCCCC3)cc2)c2ccc(O)cc12 [Bazedoxifene HCl]	-0.15
Cc1ccc(S(=O)(=O)NC(=O)NN2CC3CCCC3C2)cc1 (stereo not given) [Gliclazide]	-0.04
Cc1cc(O)cc(C)c1Cl [Chloroxylenol]	0.68
C=C1c2cccc(O)c2C(O)=C2C(=O)[C@]3(O)C(O)=C(C(N)=O)C(=O)[C@@H](N(C)C)[C@@H]3[C@@H](O)[C@H]12 [Methacycline HCl]	-0.03
CCCSc1ccc2[nH]c(NC(=O)OC)nc2c1 [Albendazole]	-0.14
CN1CCN(C2=Nc3ccccc3Oc3ccc(Cl)cc32)CC1 [Loxapine Succinate]	-0.1
CCN(CC)CCOC(=O)c1ccc(N)cc1 [Procaine HCl]	-1.23
CCCC1CC(C(=O)NC(C(C)Cl)C2OC(SC)C(O)C(O)C2O)N(C)C1 (stereo not given) [Clindamycin alcoholate]	0.14
COc1cccc2c1C(=O)c1c(O)c3c(c(O)c1C2=O)C[C@@](O)(C(C)=O)C[C@@H]3O[C@H]1C[C@H](N)[C@H](O)[C@H](C)O1 [Daunorubicin HCl]	1.29
CCOc1cc(N)c(Cl)cc1C(=O)NCC1CN(Cc2ccc(F)cc2)CCO1 (stereo not given) [Mosapride Citrate]	0.97
CCn1cc(C(=O)O)c(=O)c2cc(F)c(N3CCNC(C)C3)c(F)c21 (stereo not given) [Lomefloxacin HCl]	0.66
CN(CCN1CCC(OC(=O)Nc2ccccc2-c2ccccc2)CC1)C(=O)c1ccc(CN2CCC(C(N)=O)CC2)cc1 [Revefenacin]	0.24
O=C(O)CCCCCCCC(=O)O [Azelaic acid]	0.47
Cc1ccc(-c2cc(C(F)(F)F)nn2-c2ccc(S(N)(=O)=O)cc2)cc1 [Celecoxib]	-0.8
CC[C@H]1OC(=O)[C@H](C)[C@@H](O[C@H]2C[C@@](C)(OC)[C@@H](O)[C@H](C)O2)[C@H](C)[C@@H](O[C@@H]2O[C@H](C)C[C@H](N(C)C)[C@H]2O)[C@](C)(O)C[C@@H](C)/C(=N\OCOCCOC)[C@H](C)[C@@H](O)[C@]1(C)O [Roxithromycin]	1.28
C[C@@H](O)[C@H]1C(=O)N2C(C(=O)O)=C(S[C@@H]3CN[C@H](CNS(N)(=O)=O)C3)[C@H](C)[C@H]12 [Doripenem Hydrate]	-0.79
Fc1ccc([C@@H]2CCNC[C@H]2COc2ccc3c(c2)OCO3)cc1 [Paroxetine mesylate]	-0.17
CC(=O)OCC[N+](C)(C)C [Acetylcholine iodide]	-0.36
Cc1onc(-c2ccccc2)c1C(=O)N[C@@H]1C(=O)N2[C@@H]1SC(C)(C)[C@@H]2C(=O)O [Oxacillin sodium monohydrate]	0.65
COCCCOc1ccnc(C[S+]([O-])c2nc3ccccc3[nH]2)c1C (stereo not given) [Rabeprazole]	0.23

Source: the supplement of paper PMC8975748
